Experimental data: the supplement of paper PMC11624193, “Coupling cellular drug-target engagement to downstream pharmacology with CeTEAM” (Nature Communications, 2024)
Where a name gives a salt, the structure may show the parent alone. Values without a mark were called inactive.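 The calls were made as follows: active = log2 fold change beyond 2 SD from the library mean after excluding viability outliers; inactive = within 2 SD.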

target: PARP1 L713F-nLuc biosensor (HCT116) (UniProt P09874); assay: PARP1 L713F-nLuc/akaLuc ratio relative to DMSO control (biosensor stabilization) (fold change); higher = more PARP1 biosensor stabilization (target engagement / stabilizer), active = hit call of the paper; conditions: stock concentration (mM; final µM = stock mM x 1): 10; 24 h
Sequence (P09874 whole entry L713F, looked up): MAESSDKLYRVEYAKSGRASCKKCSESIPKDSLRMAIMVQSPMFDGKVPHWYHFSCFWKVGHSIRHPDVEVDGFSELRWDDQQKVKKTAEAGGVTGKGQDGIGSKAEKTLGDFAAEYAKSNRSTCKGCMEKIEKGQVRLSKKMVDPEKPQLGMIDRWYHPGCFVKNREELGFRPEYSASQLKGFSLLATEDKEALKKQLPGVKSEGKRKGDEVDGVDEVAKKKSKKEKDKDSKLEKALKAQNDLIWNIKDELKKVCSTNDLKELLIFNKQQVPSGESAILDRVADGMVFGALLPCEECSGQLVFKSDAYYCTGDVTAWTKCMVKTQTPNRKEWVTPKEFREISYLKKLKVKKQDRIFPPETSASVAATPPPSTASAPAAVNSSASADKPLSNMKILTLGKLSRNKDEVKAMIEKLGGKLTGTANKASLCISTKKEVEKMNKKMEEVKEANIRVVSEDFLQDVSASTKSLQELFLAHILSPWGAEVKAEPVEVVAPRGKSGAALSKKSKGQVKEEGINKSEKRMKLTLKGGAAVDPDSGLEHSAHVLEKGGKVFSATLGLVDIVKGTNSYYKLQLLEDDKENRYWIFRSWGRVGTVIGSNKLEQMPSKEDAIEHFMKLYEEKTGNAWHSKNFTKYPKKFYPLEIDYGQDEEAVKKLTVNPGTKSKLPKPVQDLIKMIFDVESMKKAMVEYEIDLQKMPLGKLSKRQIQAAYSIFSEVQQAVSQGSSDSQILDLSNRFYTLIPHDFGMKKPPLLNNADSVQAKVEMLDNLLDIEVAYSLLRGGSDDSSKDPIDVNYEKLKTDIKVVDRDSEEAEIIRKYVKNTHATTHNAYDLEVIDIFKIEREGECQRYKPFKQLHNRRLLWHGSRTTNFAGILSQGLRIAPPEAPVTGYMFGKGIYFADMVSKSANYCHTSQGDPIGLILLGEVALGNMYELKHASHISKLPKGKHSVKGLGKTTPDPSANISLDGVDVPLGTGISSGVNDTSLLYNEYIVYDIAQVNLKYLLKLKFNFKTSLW

| Compound | PARP1 L713F-nLuc/akaLuc ratio |
| --- | --- |
| COC(=O)c1ccc2c(c1)nc(NC(=O)c1ccccc1)n2CCCc1ccccc1 | 0.949 |
| COc1cc(C)c(/C=C/C(C)=C/C=C/C(C)=C/C(=O)O)c(C)c1C [Acitretin] | 0.747 |
| O=C(O)CNC(=O)c1ncc(-c2cccc(Cl)c2)cc1O [Vadadustat] | 1.03 |
| CC(C)Oc1ccc(-c2c[nH]cc2CN(C)CCN)cc1 | 1.38 |
| Clc1cc2c(NC3CCCC3)nnc(-c3ccncc3)c2cc1Cl | 0.888 |
| CC(=O)O[C@@H]1CC[C@@]2(C)[C@@H](CC[C@]3(C)[C@@H]2C(=O)C=C2[C@@H]4[C@@H](C)[C@H](C)CC[C@]4(C)CC[C@]23C)[C@@]1(C)C(=O)O | 1.18 |
| CC(C)(CCCCCC(O)CCCCCC(C)(C)C(=O)O)C(=O)O [Bempedoic acid] | 1.02 |
| CCCCC[C@H](O)CC(=O)CCc1ccc(O)c(OC)c1 [[6]-Gingerol] | 1.5 |
| CNC(=O)c1cnc(NC(=O)C2CC2)cc1Nc1cccc(-c2ncc(F)cn2)c1OC | 0.696 |
| O=C(Nc1ccc(Cl)cc1)c1cc2ccccc2cc1OP(=O)(O)O | 1.35 |
| CN1CCN(c2ccc(-c3cccc(CN4CCOCC4)c3)cc2NC(=O)c2c[nH]c(=O)cc2C(F)(F)F)CC1 | 0.636 |
| COc1cc(Nc2ncc3c(n2)-c2ccc(Cl)cc2C(c2c(F)cccc2OC)=NC3)ccc1C(=O)O [Alisertib] | 0.939 |
| COc1nc(N)nc2c1ncn2[C@@H]1O[C@H](CO)[C@@H](O)[C@@H]1O [Nelarabine] | 1.15 |
| CCCc1cc(C)[nH]c(=O)c1CNC(=O)c1cc(-c2ccc(N3CCN(C(C)C)CC3)nc2)cc2c1cnn2C(C)C | 0.862 |
| CC(C)=CC(=O)O[C@H]1Cc2cc3ccc(=O)oc3cc2OC1(C)C [Decursin] | 0.768 |
| CN(Cc1cnc2nc(N)nc(N)c2n1)c1ccc(C(=O)N[C@@H](CCC(=O)O)C(=O)O)cc1 [Methotrexate] | 0.755 |
| COc1cc2c(cc1OCCCN1CCCC1)N=C(N)C21CCC1 | 0.685 |
| C=CC(=O)N1CCC(Oc2cc3c(Nc4ccc(Cl)c(Cl)c4F)ncnc3cc2OC)CC1 [Poziotinib (HM781-36B)] | 1.28 |
| C=CC(=O)Nc1cc(Nc2nccc(-c3cn(C)c4ccccc34)n2)c(OC)cc1N(C)CCN(C)C [Osimertinib (AZD9291)] | 0.371 |
| Nc1nc(NC2CC2)cc(-c2cccc(Cl)c2Cl)n1 | 1.94 |

| Compound | PARP1 L713F-nLuc/akaLuc ratio |
| --- | --- |
| CN(C)C(=N)NC(=N)N [Metformin] | 1.5 |
| CCN(CC)CCCC(C)Nc1c2ccc(Cl)cc2nc2ccc(OC)cc12 (centres undefined) [Quinacrine Dihydrochloride Dihydrate] | 0.656 |
| CCN(CC)CCNC(=O)c1c(C)[nH]c(/C=C2\C(=O)Nc3ccc(-c4csc(-c5ccccc5)n4)cc32)c1C [Amcasertib (BBI503)] | 0.885 |
| CN(C)CCOc1ccc(/C(=C(/CCCl)c2ccccc2)c2ccccc2)cc1 [Toremifene Citrate] | 0.791 |
| NC(=O)c1cccc(N)c1 [3-Aminobenzamide] | 0.995 |
| CO[C@H]1C[C@@H]2CC[C@@H](C)[C@@](O)(O2)C(=O)C(=O)N2CCCC[C@H]2C(=O)O[C@H]([C@H](C)C[C@@H]2CC[C@@H](OC(=O)C(C)(CO)CO)[C@H](OC)C2)CC(=O)[C@H](C)/C=C(\C)[C@@H](O)[C@@H](OC)C(=O)[C@H](C)C[C@H](C)/C=C/C=C/C=C/1C | 0.565 |
| Cc1cnc(Nc2ccc(OCCN3CCCC3)cc2)nc1Nc1cccc(S(=O)(=O)NC(C)(C)C)c1 [Fedratinib] | 0.694 |
| N#Cc1ccnc(N2C(=O)CC[C@H]2C(=O)N(c2cncc(F)c2)[C@H](C(=O)NC2CC(F)(F)C2)c2ccccc2Cl)c1 [Ivosidenib (AG-120)] | 0.863 |
| Cn1ncc(Cl)c1-c1cc(C(=O)N[C@H](CN)Cc2cccc(F)c2)sc1Cl [Afuresertib] | 1.63 |
| NC(=O)c1cccc2cn(-c3ccc([C@@H]4CCCNC4)cc3)nc12 [Niraparib] | 4.32 (active) |
| O=C(Nc1ccc2c(O)cc(S(=O)(=O)O)cc2c1)Nc1ccc2c(O)cc(S(=O)(=O)O)cc2c1 [AMI-1 (free acid)] | 1.04 |
| Cc1ccc(F)c(NC(=O)Nc2ccc(-c3cccc4[nH]nc(N)c34)cc2)c1 [Linifanib (ABT-869)] | 3.59 (active) |
| CC(C)NC(=O)COc1cccc(-c2nc(Nc3ccc4[nH]ncc4c3)c3ccccc3n2)c1 | 0.38 |
| O=C(O)C1=CC(=C(c2ccc(O)c(C(=O)O)c2)c2ccc(O)c(C(=O)O)c2)C=CC1=O [Aurintricarboxylic acid] | 0.68 |
| CN1CCC(CNc2ccc3ncc(-c4cccc(OC(F)(F)F)c4)n3n2)CC1 | 1.51 |
| O=C(/C=C\n1cnc(-c2cc(C(F)(F)F)cc(C(F)(F)F)c2)n1)NNc1cnccn1 [Selinexor (KPT-330)] | 0.434 |
| C[C@@H](Nc1cc(F)cc(F)c1)c1cc(C(=O)N(C)C)cc2c(=O)cc(N3CCOCC3)oc12 | 0.667 |
| CS(=O)(=O)c1ccc(-c2nnc(/C=C/c3nnc(-c4ccc(C#N)cc4)o3)n2-c2ccccc2Cl)nc1 | 0.886 |
| O=c1[nH]cc(F)c(=O)[nH]1 [Fluorouracil (5-Fluoracil, 5-FU)] | 0.702 |
